High-throughput results deposited in PubChem by National Center for Advancing Translational Sciences (NCATS).
Most compounds without a hit are left out; they make up all but 4.8% or so of the library.
DRD3 agonist: D3 dopamine receptor (human) agonism; D3R DiscoveRx beta-arrestin cells, luminescence, 90 min; max activation, %; actives 0.58% (n = 410,000); AID 652048; in the data active = max activation above about 30%; also: 0% is about no effect
Target sequence (P35462 whole entry, looked up): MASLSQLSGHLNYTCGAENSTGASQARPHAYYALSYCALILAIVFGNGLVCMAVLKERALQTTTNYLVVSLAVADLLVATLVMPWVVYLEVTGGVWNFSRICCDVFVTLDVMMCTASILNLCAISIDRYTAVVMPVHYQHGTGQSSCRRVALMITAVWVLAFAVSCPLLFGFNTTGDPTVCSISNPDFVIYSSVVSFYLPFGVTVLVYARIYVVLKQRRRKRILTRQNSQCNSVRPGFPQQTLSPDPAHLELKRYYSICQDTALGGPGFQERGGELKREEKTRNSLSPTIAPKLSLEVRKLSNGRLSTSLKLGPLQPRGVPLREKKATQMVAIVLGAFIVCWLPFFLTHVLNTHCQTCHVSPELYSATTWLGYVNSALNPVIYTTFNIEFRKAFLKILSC
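Agonist-mode cell screen: cells plated at 1500/well and incubated overnight at 37 °C, then exposed to library compounds for 90 min at 37 °C. Detection reagent was added for 30–60 min at room temperature, and luminescence was read.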
ATXN2 expr inh: reduces ATXN2 reporter expression in HEK-293 cells | Potency, µM (titrated, usually from 57 µM), for inactives: at the highest dose activity change, negative = inhibition, actives largely listed as inhibitors | HEK-293 ATXN2-luciferase reporter, luminescence, 24 h | actives 0.72% (n = 360,000); also: potency is read from the fitted curve at half-maximal effect; % is scaled to controls: 0 for no effect and ±100 for the full control effect; nearly all actives have a fitted effect of over 55% in size
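qHTS (up to 57 uM final) was run with 24 h compound exposure of reporter cells at 37 °C. Each well was multiplexed: SteadyGlo luminescence measured ATXN2-luciferase expression after a fluorogenic Gly-Phe-AFC viability readout (25 uM final).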
D3 antag: antagonists of human D3 dopamine receptor; D3R cells, DiscoveRx beta-arrestin luminescence, antagonist mode; hits give low values; max response, negative = inhibition, %; AID 652054; actives 2.5% (n = 360,000); P35462; in the data active = max response below about -50%; inconclusive = no clear call, values can overlap the other calls; also: % is scaled to controls: 0 for no effect and ±100 for the full control effect
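Cells plated overnight at 1500 cells/well, then exposed to library compounds with dopamine controls for 90 minutes at 37 degrees C. DiscoveRx reagent added for 30–60 minutes at room temperature; luminescence read, quantitative HTS format.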
ATXN viability: cell viability loss in ATXN counter-screen; S2 cells (HEK-293 line with an ATXN2-luciferase reporter) viability, CellTiter-Fluor protease fluorescence, 24 h; Potency, µM (series often up to 56.7 µM), hits mostly cytotoxic; actives 0.49% (n = 400,000); also: potency is read from the fitted curve at half-maximal effect; nearly all actives have a fitted effect of over 40% in size
HepG2 viability: counter-screen for TGF-b inhibitors: cytotoxicity in HepG2 cells; AID 588856; Potency, µM (top dose mostly 46.1 µM), without a hit: top-dose activity change, negative = cytotoxicity, most hits filed as cytotoxic; actives 0.76% (n = 410,000); HepG2 CAGA-GFP viability, ATP luminescence, 18 h; also: potency is read from the fitted curve at half-maximal effect
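CellTiter-Glo luminescence gave cytotoxicity after 18 hours at 37 degrees C. The cells were HepG2 CAGA-GFP in 1% FBS DMEM, stimulated with 500 pg/mL TGF-beta after compound addition. %Activity was normalised to no-cell wells (complete cell-killing) and DMSO (no toxicity), and curves were fitted and classified.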
TGFb inhibitor: TGF-b pathway inhibition; HepG2 CAGA-GFP TGF-b/SMAD3 reporter, GFP fluorescence, 18 h; TGF-beta stimulated, 500 pg/mL final; Potency, µM (top dose mostly 46.1 µM), inactives show at the top dose activity, negative = inhibition, hits mostly inhibitors; actives 1.2% (n = 410,000); also: potency is read from the fitted curve at half-maximal effect; % is scaled to controls: 0 for no effect and ±100 for the full control effect; nearly all actives have a fitted effect of over 65% in size
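Cell-based qHTS in HEPG2 carrying a CAGA-GFP Smad reporter; compounds added before 500 pg/mL final TGF-beta, 18 h incubation at 37 degrees C, GFP fluorescence quantified per cell by imaging cytometry.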
An asterisk follows results filed as active; i = inactive; ? = inconclusive; . = no result shown; ! = not confirmed by another sample; [ ] = dose if it differs, or a comment. Unless noted, calls follow the shape of the dose curve; as a rule, active = well fitted curve in the direction sought with a large enough effect; inconclusive = small, poorly fitted or top-dose-only effect, or another doubt; inactive = no such curve, though single readings can be large; an effect the other way counts as inactive or inconclusive.

SMILES | DRD3 agonist | ATXN2 expr inh | D3 antag | ATXN viability | HepG2 viability | TGFb inhibitor
CCOC(=O)Cn1cc([N+](=O)[O-])nc1[N+](=O)[O-] | -3 | 8% | 49 | i | 11µM* | ?
C1=C(c2c[nH]c3ccccc23)CCN(Cc2ccccc2)C1 | -21 | -15% | -101* | ? | -51% | ?
CN1CC=C(c2c[nH]c3ccccc23)CC1 | -16 | -6% | -85* | i | -29% | ?
CC(C)(C)n1nnnc1C(c1cccs1)N1CCC2(CC1)C(=O)NCN2c1ccccc1 (configuration not stated) | 3 | -5% | -30 | ? | -4% | -20%
O=c1[nH]c2ccccc2n1C1CCN(C(CCc2ccccc2)c2nnnn2-c2ccc3c(c2)OCCO3)CC1 (configuration not stated) | 36* | 7.9µM* | 98 | . | -18% | ?
COc1cc(/C=C(/C)[N+](=O)[O-])ccc1OCc1ccccc1Cl | -16 | 25µM* | ? | 32µM* | 7.9µM* | 5µM*
C[C@H]1COC(=O)[C@@H](Cc2ccc(F)cc2)CC/C=C/C[C@@H](CC(=O)N(CCO)Cc2ccccc2)C(=O)N1 | 2 | -14% | 30 | ? | -12% | -13%
CNCC(O)c1ccc(OC(=O)C(C)(C)C)c(OC(=O)C(C)(C)C)c1 (configuration not stated) | 40*! | -2% | -4 | i | -32% | -2%
c1ccc(C(OCCN2CCNCC2)c2ccccc2)cc1 | -1 | -10% | -68* | i | -5% | -3%
CC1CCN(C(=O)Cn2c3ccccc3c3nc4n(c(=O)c32)CCCS4)CC1 | 4 | -19% | 11 | ? | 9% | 0%
NCC(=O)c1ccc(Cl)c(Cl)c1 | . | . | . | . | -46% | ?
Nc1c(C(=O)NCCCc2ccccc2)c2nc3ccccc3nc2n1Cc1cccs1 | 35* | ? | 23 | i | -20% | 11%
NC(N)=N/N=C/c1cn(-c2ccccc2)nc1-c1cccs1 | 3 | . | 37 | . | 11µM* | ?
C[C@@H]1CN([C@H](C)CO)S(=O)(=O)c2ccc(C#Cc3cccc(F)c3)cc2O[C@@H]1CN(C)C(=O)CN1CCOCC1 | -9 | ? | -8 | 20µM* | -41% | ?
COc1ccc(CN(CCc2c[nH]c3ccccc23)Cc2ccc(OC)cc2)cc1 | -8 | -22% | -50* | i | -80% | ?
Cc1ccc2nc(-c3ccc(CN4CCC(n5c(=O)[nH]c6ccccc65)CC4)cc3)c(-c3ccccc3)nc2c1 | -13 | -25% | -28 | ? | . | .
NC(CCc1ccccc1)c1csc(NC(=O)Nc2ccccc2Oc2ccccc2)n1 (configuration not stated) | 5 | ? | 15 | ? | 10µM* | ?
CC(C)Oc1ccc(CC2(CCc3ccncc3)C(=O)NC(=O)NC2=O)cc1 | 33* | 1% | 2 | ? | 1% | 1%
Nc1ccc(N=Nc2ccccc2)cc1 | -15 | 0% | ? | 22µM*! | -5% | -9%
Cc1cccc(CN2CCCC(C(=O)c3cccc(OC(C)C)c3)C2)n1 (configuration not stated) | 1 | . | 6 | 32µM* | -52% | ?
COc1nn(CSP(=S)(OC)OC)c(=O)s1 | 5 | ? | . | ? | . | .
O=C(Nc1ccc(Br)cc1)c1cccc(S(=O)(=O)N2CCc3ccccc32)c1 | -15 | ? | . | i | -21% | ?
CC(=O)[C@@]1(O)CC[C@H]2[C@@H]3CCC4=CC(=O)CC[C@]4(C)C3(F)[C@@H](O)C[C@@]21C (some centres not stated) | 4 | . | . | i | . | .
O=S(=O)(O)C(F)(F)C(F)(F)C(F)(F)C(F)(F)C(F)(F)C(F)(F)C(F)(F)C(F)(F)F | -15 | 15%[116 µM] | . | ? | . | .
CC(O)C1C=CC=CC(=O)OC2CC3OC4C5OC5(C)CCC4(COC(=O)C4OC4(C)C(O)CO1)C2(C)C31CO1 (configuration not stated) | 5 | ? | 1 | 0.0067µM* | 7% | 0.25µM*
SMILES | DRD3 agonist | ATXN2 expr inh | D3 antag | ATXN viability | HepG2 viability | TGFb inhibitor
COc1cccc(C(=O)C2CCCN(Cc3ccc4nsnc4c3)C2)c1 (configuration not stated) | -13 | -9% | -5 | i | -5% | 4%
CC(C)N1CCOC(c2ccc(O)c(O)c2)C1 (configuration not stated) | 95* | 9% | 19 | ? | 8% | 36%
O=C(CI)c1ccc(Cl)cc1 | . | . | . | . | -5% | -2%
C[C@]12CC[C@H]3[C@@H](CCC4=CC(=O)CC[C@@H]43)[C@@H]1CC[C@@H]2OC(=O)CCc1ccco1 | . | -9% | . | i | . | .
Cc1cc(Cl)ccc1OCC(=O)O | -88 | 2% | -110* | i | -1% | 7%
CCN1/C(=C\C=C\C2=[N+](CC)c3ccccc3C2(C)C)C(C)(C)c2ccccc21 | -12 | ? | -96* | 2.8µM* | -62% | ?
CCOP(=O)(OCC)Oc1cc(C)c(N(C)C)c(C)c1 | 6 | 14% | 12 | i | -11% | -24%
Cc1ccc2nc(N3CCC(C(=O)N4CCC5(CC4)OCCO5)CC3)sc2c1 | 5 | 6% | -51* | i | -18% | -15%
CCOC(=O)C(NC(=O)C(Cc1ccc(N(CCCl)CCCl)cc1)NC(C)=O)C(C)C (configuration not stated) | 0 | -3% | -9 | i | 14% | -4%
CCc1ccc([C@H]2[C@@H]3C(=O)C[C@@H]4C(=O)N(Cc5ccccc5)C(=O)[C@@H]4[C@@H]3CN2S(=O)(=O)c2ccc(C)cc2)cc1 | -3 | 7% | -2 | i | 2% | ?
CC[C@H]1C(=O)OC[C@H]1Cc1cncn1C | . | . | . | i | . | .
OC(c1ccccc1)(c1ccccc1)C1CCNCC1 | -2 | 8% | -8 | i | 21% | 1%
COc1cc2nc(CN3CC=C(c4ccccc4)CC3)[nH]c(=O)c2cc1OC | 5 | 1µM* | 22 | i | -31% | ?
O=C1C[C@@H]2OCC=C3CN4CC[C@]56c7ccccc7N1[C@H]5[C@H]2[C@H]3C[C@H]46 | -12 | . | . | . | . | .
CCOCCCNC(=O)CN1C2CCC1CC(O)(c1ccc(OC)cc1)C2 (configuration not stated) | -29 | -5% | -72* | i | -15% | -2%
